Assay outcomes: PubChem BioAssay, National Center for Advancing Translational Sciences (NCATS)
An excerpt weighted towards active compounds, which were near 11% of everything screened.
Luciferase inh: inhibitors of firefly (Photinus pyralis) luciferase. actives 2.5% (n = 76,000). purified P. pyralis luciferase, luminescence, biochemical. AID 1347043. P08659. Potency, µM (highest dose often 115 µM), usual class: inhibitors; further: nearly all actives have a fitted effect of over 65% in size
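Luminescence read by CCD imaging after purified firefly luciferase (10nM final) was added to substrate buffer holding 10uM D-luciferin and 10uM ATP, pH 7.5, pre-dosed with compound.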
NPR1 antag: blocks ANP-stimulated signaling of human Npr1 receptor | Potency, µM (highest dose often 46.3 µM), for the others: at the highest dose activity change, negative = inhibition, usual class: inhibitors | AID 1347048 | actives 1.6% (n = 76,000) | HEK293 hNpr1 GloSensor cGMP, ANP-stimulated luminescence; calls by dose curve; further: nearly all actives have a fitted effect of over 60% in size
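HEK293 cells stably expressing human Npr1 and cGMP GloSensor pGS-40F, loaded 2 h with 2% GloSensor reagent, given compound 30 min at room temperature. Luminescence read before and 20 min after 0.1 nM hNppA.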
3T3 cytotox: NIH 3T3 cell cytotoxicity; NIH 3T3 viability, CellTiter-Glo ATP luminescence, 48-72 h; Potency, µM (titrated, usually from 96.7 µM), for the others: at the top dose activity change, negative = cytotoxicity, most hits filed as inhibitors; actives 4.3% (n = 94,000); further: nearly all actives have a fitted effect of over 55% in size
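Cytotoxicity is measured as loss of cellular ATP: NIH 3T3 cells (400/well) are exposed to compound for 48 or 72 hr at 37 °C, then CellTiter-Glo luminescence is imaged after 10 min at room temperature.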
HEK293 tox: HEK 293 cell cytotoxicity; HEK 293 viability, ATP luminescence (CellTiter-Glo), 48-72 h; Potency, µM (series often up to 115 µM), inactives show top-dose activity change, negative = cytotoxicity, usual class: inhibitors; actives 6.6% (n = 94,000); further: nearly all actives have a fitted effect of over 60% in size
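HEK 293 cells seeded at 250 cells/well were exposed to compound for 48 or 72 hr at 37 degree Celsius. Viability taken as ATP content by CellTiter-Glo luminescence.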
* marks the source's active call; other numbers are inactive results; i = inactive; u = inconclusive; x = not tested or not shown; [ ] = another dose, or the depositor's remark. Unless noted, the call rests on the fitted dose curve; in most records, active means well fitted curve in the direction sought with a large enough effect; inconclusive means small, poorly fitted or top-dose-only effect, or another doubt; inactive means no such curve, though single readings can be large; an effect the other way counts as inactive or inconclusive. On the % scale 0 is the no-effect control and ±100 the full control effect; potency means the concentration at half of the fitted maximal effect.

SMILES | Luciferase inh | NPR1 antag | 3T3 cytotox | HEK293 tox
COc1ccc(-c2noc([C@@H]3C[C@H](NS(=O)(=O)c4ccccc4)CN3C)n2)cc1 | i | -26.2%[70.6 µM] | u | 89.1µM*
CC(=O)Nc1cccc(-c2cnc3n[nH]c(-c4sccc4C)c3n2)c1 | u | u | u | 31.6µM*
Cc1ccc(-c2[nH]ncc2CN2CCN(c3ccc(Cl)cn3)CC2)cc1C | i | 11.8% | u | 35.5µM*
Cc1ccc(Nc2ccnc(N3CCC(NC(=O)c4ccc(F)cc4)CC3)n2)cc1 | x | x | 35.5µM* | u
Cc1ccc(C)c(S(=O)(=O)N2CCN(C3CCN(Cc4cccnc4)C3=O)CC2)c1 (stereo not given) | i | 2.4% | -19.1% | u
O=C(Nc1ccc(F)cc1)C1CCCN(Cc2cccc(-c3cccs3)c2)C1 (stereo not given) | x | x | u | 39.8µM*
COc1cc(OC)c(CNC(=O)c2c(C)noc2-c2ccc(OC(F)(F)F)cc2)c(OC)c1 | i | -12.6% | u | 39.8µM*
Cn1ncc2c(C(=O)Nc3cccc(F)c3)cc(-c3ccccc3F)nc21 | x | x | -20.3% | u
O=C1NCCCCCCN(C(=O)COc2ccc(F)cc2)[C@H]2CCCC[C@@H]12 | i | 5.7% | -13.5% | 3.4%
O=C(Cc1c[nH]c2ncc(-c3cccnc3)cc12)NC1CC1 | i | 1.0%[70.6 µM] | 70.8µM* | -18.6%[230 µM]
O=C(c1ccc2c(c1)OCO2)N1C2CCC1CN(Cc1cccnc1)C2 | x | x | u | -23.0%
COc1ccc(CC2CCN(C(=O)c3c(C)noc3-c3ccc4c(c3)OCO4)CC2)cc1 | i | u | 25.1µM* | 35.5µM*
CCNC(=O)N1CCc2nc(OCCOC)ccc2C1 | i | 0.0% | -5.4% | -26.0%
COc1ccc(NC(=O)c2cc3n(n2)CC(c2ccc(Cl)cc2)OC3)cc1Cl (stereo not given) | i | u | u | u
Cc1ccc(Nc2ccnc(N3CCCC(C(=O)NCCc4ccccc4)C3)n2)cc1 (stereo not given) | x | x | 28.2µM* | u
O=C(c1ccccn1)N1CCC2(CC1)NC(=O)N(Cc1cccc(Cl)c1)C2=O | i | -19.0% | 2.0% | -2.7%
Cc1ccc(OCc2nc(C3CN(C(=O)C4(c5ccccc5)CC4)C3)no2)cc1 | i | 1.3% | u | u
CC(C)c1ccc(CC(=O)N2CCCc3ncc(C(=O)NCc4ccccc4)cc32)cc1 | i | -5.4%[70.6 µM] | 89.1µM* | 89.1µM*
CC1CCCCN1C(=O)C1COC2(CCN(C(=O)c3ccco3)CC2)N1C(=O)c1ccccc1 (stereo not given) | i | 2.7% | -7.9% | -17.5%
COc1ccc(CC(=O)N2CCC(Oc3ccc(C(=O)N(C)C)cn3)CC2)cc1Cl | i | -3.4% | -19.5% | u
COc1ccc(-c2cnc3[nH]cc(CC(=O)NCc4cccnc4)c3c2)cc1OC | i | -2.2%[70.6 µM] | 15.8µM* | u
c1ccc(-c2nc3c(c(NCC4OCCc5ccccc54)n2)CCNC3)nc1 (stereo not given) | u | -3.3% | 39.8µM* | u
CC(C)(Oc1nn(Cc2cccc(Cl)c2)c2ccccc12)C(=O)NCc1cnccn1 | i | -23.3%[70.6 µM] | u | 89.1µM*
COc1ccc(C2(C(=O)N3CCCC(C(=O)NCc4ccccc4)CCNC(=O)CC3)CC2)cc1 (stereo not given) | i | -5.6% | -10.4% | 0.2%
c1ccc(CN2CCC[C@H]2c2nc(-c3ccc(OC4CCCCC4)nc3)no2)nc1 | u | u | 44.7µM* | 63.1µM*
SMILES | Luciferase inh | NPR1 antag | 3T3 cytotox | HEK293 tox
O=C(NCc1ccc(F)c(F)c1)c1ccc2nnc(C3CC3)n2c1 | x | x | u | -1.5%[172 µM]
Cc1ccc(NC(=O)C2Cn3cccc3C(=O)N2)cc1F (stereo not given) | i | -12.5% | -10.3% | i
CCCCNC(=O)C1CCN(C(=O)c2ncn3c2COC(c2ccc(F)cc2)C3)CC1 (stereo not given) | 39.8µM* | 1.0% | -2.3% | -15.4%
O=C(c1nc(-c2ccc(Cl)cc2Cl)c2cnccn12)N1CCN(c2ncccn2)CC1 | x | x | 2.7% | i
COc1cccc(CNC(=O)C2CCCCc3nnc(-c4ccccc4)n32)c1 (stereo not given) | x | x | -16.1% | -27.6%
CCc1nc2c(c(-c3ccc(Cl)cc3)n1)CN(Cc1ccc(OC)cc1)CC2 | i | 1.6% | 35.5µM* | u
O=C1CC2(CCN(C(=O)C3CCCN(C(=O)Nc4ccc(Cl)cc4)C3)CC2)Oc2ccccc2N1 (stereo not given) | x | x | u | 22.4µM*
CCN1c2cc(C(=O)Nc3ccc(C)c(C)c3)ccc2C(=O)N2CCCCC21 (stereo not given) | i | -10.4% | 28.2µM* | 28.2µM*
Cc1nc(-c2ccccc2)n(CC(=O)Nc2cccc(C#N)c2)c(=O)c1CCO | i | -21.3% | u | 39.8µM*
